Assay results: ChEMBL document CHEMBL4513216, “Probing the Open Global Health Chemical Diversity Library for Multistage-Active Starting Points for Next-Generation Antimalarials” (ACS Infect Dis, 2020)
Out of some 69,000 compounds screened, about 8,600 (12%) showed an effect of 50% or more. Shown is part of a subset that was picked to be rich in strong results.

Each molecule was assayed on Plasmodium berghei (assay: Screen against P. berghei liver stage (PbLuc), transformed with Luciferase, at 10uM). Settings: tested at 10 uM.
Type: functional, HepG2
Molecule `CCOc1cc(NC(=O)N2CCOC3(CCC3)C2)ccc1C` has an INHIBITION of 2.45%.
Molecule `Cc1nc(CN2C[C@@H]3CCCO[C@@H]3[C@H](NC(=O)CC3CC3)C2)cs1` has an INHIBITION of 47.9%.
Work on `CCn1cc(CN(C)Cc2cnn(-c3ccc(F)cc3)c2)cn1` yielded an INHIBITION of 17%.
In the case of `O=S(=O)(N1CCCC1)N1CC(c2ccnc(Nc3ccccn3)n2)C1`, the INHIBITION is reported as 26.7%.
For `COc1ccc(CN2CCCCCC2c2cccs2)c(OC)c1` (centres undefined), the INHIBITION was 10.2%.
In the case of `CC(C)(C)OC(=O)N1CC(=O)N(CCc2ccccc2)CC(O)C1` (centres undefined), the INHIBITION is reported as 9.36%.
`CCN1CC[C@]2(CN(Cc3nccs3)C[C@H]2c2ccccc2)C1=O` gave an INHIBITION of 13.7%.
For `CCNc1c(NC(=O)NC(C)C)c(=O)oc2ccccc12`, the INHIBITION was 40.3%.
`CSc1ccc(-c2nc(CN3CCC(C(N)=O)CC3)c(C)o2)cc1` was tested, and the INHIBITION was -10.2375%.
Molecule `CC(C)CNC(=O)[C@H]1CCS(=O)(=O)[C@@H]2CN(Cc3ccc(F)cc3)C[C@H]12` has an INHIBITION of -0.371%.
`CN(C)C(=O)CNC(=O)c1ccc(Cl)cc1F` was tested, and the INHIBITION was -12.6%.
With `CCOC(=O)C1(NCC(=O)Nc2cc(C)ccc2OC)CCCC1` the INHIBITION was -35%.
Work on `CCc1nc(C)c(C(=O)NCCNc2cnccn2)s1` yielded an INHIBITION of 4.88%.
For `Cc1noc(C)c1CN(C)C(=O)NC1CCC(O)CC1` (centres undefined), the INHIBITION was 40.15%.
`CCc1ccc(CN2C[C@@H](c3nc(C)no3)C[C@H]3OCC[C@H]32)o1` gave an INHIBITION of -2.72%.
For `CC(C)NC(=O)N1CCc2nc(C(=O)NCc3ccccc3)sc2CC1`, the INHIBITION was 34.1%.
With `c1cncc(OC[C@@]23CCC[C@@H]2CN(CC2CCOCC2)C3)c1` the INHIBITION was 47.4%.
Work on `O=C(Nc1ccc(N2CCCC2)nc1)N1CCc2sccc2C1` yielded an INHIBITION of -11.5%.
In the case of `Cc1ccnc(C2CN(Cc3ccc(-c4ccccc4C(=O)O)o3)C2)n1`, the INHIBITION is reported as 14.35%.
In the case of `O=C(NCc1csc(Br)c1)c1cnccn1`, the INHIBITION is reported as -43.6%.
`Cc1ccc(C(=O)N2CCC3(CCC(=O)N(CC(N)=O)C3)CC2)cc1` showed an INHIBITION of 36.8%.
Molecule `COc1cccc(CN2C[C@@H]3COC[C@]3(COc3cccnc3)C2)c1` has an INHIBITION of 67.2%.
In the case of `Cc1ccc(OCC(=O)NC2(C#N)CCSCC2)cc1C`, the INHIBITION is reported as 41.4%.
`COc1ccc(NC(=O)CCN2CC=C(c3cnn(C)c3)CC2)c(C)c1` showed an INHIBITION of 11.5%.
In the case of `O=C1CC2(CCN(CCO)C2)CN1c1cccc(F)c1` (centres undefined), the INHIBITION is reported as -9.02%.
Work on `COCC(=O)N(C)Cc1nc(N2CCCC2)ncc1-c1ccncc1` yielded an INHIBITION of 52%.
With `Cc1cnccc1CN(C)C(=O)c1ccc(Cn2cnnn2)cc1` the INHIBITION was 54.9%.
With `O=S(=O)(NC1=NCN(CCc2ccccc2)CN1)c1ccc(F)cc1` the INHIBITION was -4.52%.
In the case of `O=C(c1cc[nH]n1)N(Cc1cccc(O)c1)CC1CC1`, the INHIBITION is reported as 5.64%.
`Cc1cnn(CC2CN(C=C3NN=C(c4occc4C)O3)CCO2)c1` (centres undefined) gave an INHIBITION of 13.3%.
Work on `COCCNC(=O)Nc1ccc(-c2nc(C(C)C)no2)cc1` yielded an INHIBITION of -36.4%.
For `Cc1cccc(CN2CCC3(CC2)COC(COCC2CC2)C3)n1` (centres undefined), the INHIBITION was 43%.
Molecule `CCN1CCc2[nH]cnc2C12CCN(C(=O)CCCn1cncn1)CC2` has an INHIBITION of 36.3%.
`CC(=O)NCCNC(=O)NCc1ccc(Br)cc1Cl` showed an INHIBITION of 4.41%.
`Cc1ccc(Cn2cc(Br)c(NS(C)(=O)=O)n2)cc1` was tested, and the INHIBITION was 19.575%.
`O=C1O[C@@H]2CN(Cc3ccncc3)C[C@@H]2N1CCCN1CCOCC1` showed an INHIBITION of -43.5%.
With `c1csc(CN2CCCC3(COCCN(c4cnccn4)C3)C2)c1` (centres undefined) the INHIBITION was 18.3%.
Molecule `O=C(NC1CC1)[C@@H]1C[C@@H]2CCN(Cc3ccccc3)C[C@@H]2O1` has an INHIBITION of 47.4%.
Work on `Cc1nc(CN2CCCC(NCc3ccc4ccccc4c3)C2)no1` (centres undefined) yielded an INHIBITION of 41.5%.
`COc1cccc(C(=O)N2CCN(CC(O)c3ccccc3)CC2)c1` (centres undefined) showed an INHIBITION of 32.2%.
Molecule `Cc1ccc(C(C)N(C)CCS(=O)(=O)CCC(N)=O)cc1` (centres undefined) has an INHIBITION of 56.3%.
Molecule `CC(C)c1nc(CN2CCN(C(=O)OC(C)(C)C)C(C)C2)no1` (centres undefined) has an INHIBITION of -9.35%.
`CC(NC(=O)CSCC(N)=O)c1ccccc1Oc1ccccc1` (centres undefined) gave an INHIBITION of 71.4%.
Molecule `Cc1nc(C)n(CC2CCCN2CCOc2ccc(F)cc2)n1` (centres undefined) has an INHIBITION of -32%.
For `CCOC(=O)NC1CCCN(Cc2ccc(-n3cncn3)c(C)c2)C1` (centres undefined), the INHIBITION was -1.35%.
`O=C1CCC(=O)N1Cc1ccc(C(=O)N2CCCC2c2cccs2)cc1` (centres undefined) gave an INHIBITION of -21.9%.
For `O=C(NCC1CC1)[C@H]1C[C@@H]2CCN(CCc3ccccc3)C[C@H]2O1`, the INHIBITION was 54.4%.
Molecule `COc1ccccc1C1CC(=O)Nc2nc(N3CCCCC3)sc21` (centres undefined) has an INHIBITION of 15.1%.
`Cc1ccc(CN(CCCn2ccnc2)Cc2c[nH]nc2C(C)(C)C)s1` showed an INHIBITION of 70.1%.
For `CC(C)OCCCNC(=O)CS(=O)(=O)Cc1ccc(C(C)(C)C)cc1`, the INHIBITION was -27.8%.
Molecule `Cc1cc(NCCOCCS(C)(=O)=O)nc2ccccc12` has an INHIBITION of 46.6%.
`CCCc1nc(Cn2c(=O)n(C)c3ccccc32)no1` gave an INHIBITION of 29.4%.
Work on `CCc1cc(N2CCC(N3CCSCC3)CC2)n2nccc2n1` yielded an INHIBITION of 35%.
In the case of `CC(C)CC(c1nc(-c2cnn(C)c2)no1)N1CCCCC1=O` (centres undefined), the INHIBITION is reported as 38.7%.
`Cc1c(C(=O)NC(C)CC(=O)c2cccs2)cnn1C` (centres undefined) gave an INHIBITION of 40.6%.
`CC(=O)N1CCCC1c1cccc(Cc2ccc(F)cc2)n1` (centres undefined) gave an INHIBITION of 13.6%.
With `Cc1[nH]c2nc(CNc3ccccc3Cl)nn2c(=O)c1C` the INHIBITION was -7.83%.
`CC(=O)N1CCC2(C1)C(=O)N(CC1CC1)c1ccccc12` (centres undefined) was tested, and the INHIBITION was -19.6%.
Molecule `CN(CC(=O)N1CCCC1c1noc(C2CC2)n1)Cc1ccccc1` (centres undefined) has an INHIBITION of 23.7%.
Molecule `CCOCCC(=O)Nc1cccc(Cl)c1C(N)=O` has an INHIBITION of -39.2%.
Work on `O=C(Nc1cccc2c1CCCC2)c1cccnc1N1CCCNCC1` yielded an INHIBITION of 53%.
For `COc1ccccc1C(=O)N1CCN(C(=O)CCn2ccnc2)CC1`, the INHIBITION was -27.4%.
Molecule `CN(Cc1ccccc1OC(F)(F)F)C(=O)C1CC1` has an INHIBITION of 82.7%.
`CC(C)Cc1cc(NC(=O)c2n[nH]c3ccccc23)n(C)n1` showed an INHIBITION of 56.6%.
Work on `Cc1ccc(OCC(=O)NS(=O)(=O)Cc2ccccc2)cc1` yielded an INHIBITION of 69.8%.
For `CC(C)Nc1nc2c(s1)C(=O)CN(C)C2`, the INHIBITION was 35.2%.
Work on `CCNC(=O)c1cc2n(n1)CCCO2` yielded an INHIBITION of 9.41%.
Work on `Cc1c(NC(=O)c2ncn[nH]2)cccc1C(=O)NC(C)(C)C` yielded an INHIBITION of 59.5%.
`CN1CCCC(c2cccc(CCC(=O)NCC3(C)COC3)n2)C1` (centres undefined) gave an INHIBITION of 13%.
`O=C(NCCN1CCOCC1)c1cc(COc2ccccc2F)[nH]n1` gave an INHIBITION of 63.7%.
With `c1cc(CN2CC[C@H]3C[C@H](c4nc(C5CC5)cs4)O[C@@H]3C2)ccn1` the INHIBITION was 67.5%.
`CC(C(=O)Nc1ccc(N2CCCC2)nc1)n1cncn1` (centres undefined) showed an INHIBITION of 56.1%.
Work on `CCOC(C)C(=O)N(C)C1CCN(c2ccc(OC)cc2)CC1` (centres undefined) yielded an INHIBITION of 33.4%.
Work on `c1ccc(O[C@H]2CO[C@@]3(CCCN(Cc4nccs4)C3)C2)nc1` yielded an INHIBITION of 49.7%.
For `Cc1cnn(C2CN(CC(=O)NCCCc3ccccc3)C2)c1`, the INHIBITION was 56.6%.
`Cn1nc(CN2CCC(c3ccncc3)CC2)c2c(Cl)cccc21` gave an INHIBITION of -18.1%.
`Cn1nnc2cc(C(=O)N3CCC(Nc4cccnn4)CC3)ccc21` showed an INHIBITION of 10%.
Molecule `Cc1nn(C)c(C)c1CN(C)C1CCN(c2ncnc3[nH]cnc23)CC1` has an INHIBITION of 48.9%.
With `CSc1cccc(CNC(=O)[C@H]2CNC[C@H](C(=O)N3CCOCC3)C2)c1` the INHIBITION was 35.8%.
For `CN(C)C(=O)c1cn[nH]c1C1(C)CCN(c2ncccn2)CC1`, the INHIBITION was 12.45%.
In the case of `CN(Cc1noc(-c2ccccc2)n1)C(=O)CSc1nnc(N)s1`, the INHIBITION is reported as 18.9%.
`O=C(CCC(F)(F)F)N1CCN(Cc2ccncc2)[C@@H]2CS(=O)(=O)C[C@@H]21` gave an INHIBITION of 42.1%.
In the case of `CCS(=O)(=O)N1CCC2(CCCN(c3ncc(F)cn3)C2)C1` (centres undefined), the INHIBITION is reported as 55.5%.
In the case of `OCC1CCCN1c1cc(NCc2cccc3cccnc23)ncn1` (centres undefined), the INHIBITION is reported as -21.8%.
`Cc1nc(CN2CCCN(C(=O)CCc3ccco3)CC2)cs1` showed an INHIBITION of 12.7%.
`Cc1ncc2c(n1)CCCC2NC(=O)c1cnn(Cc2ccccc2)c1` (centres undefined) showed an INHIBITION of 26.4%.
In the case of `Cn1nc(C(=O)NN2CCOCC2)c(Cl)c1C(F)(F)F`, the INHIBITION is reported as -23%.
`CN1CCN(Cc2noc(CCc3nc(-c4ccccc4)no3)n2)CC1` showed an INHIBITION of 74.4%.
`O=C(CCOc1ccc(Cl)cc1)NCCCn1cccn1` gave an INHIBITION of 48.8%.
`O=C([C@@H]1C[C@@H]2CCN(C3CCOCC3)C[C@@H]2O1)N1CCOCC1` was tested, and the INHIBITION was -9.26%.
With `COc1cccc(OC)c1C(=O)N1CC(=O)N(C2CCC2)CC(O)C1` (centres undefined) the INHIBITION was 4.82%.
`Cn1ncc2c(NCCCOc3cccnc3)nc(C3CCCC3)nc21` gave an INHIBITION of 44.8%.
For `Cn1cncc1C(=O)N1CCCC(c2ccn[nH]2)C1` (centres undefined), the INHIBITION was -35.9%.
Work on `CCOC(=O)C1CCN(Cc2csc(-c3ccc(C)o3)n2)CC1` yielded an INHIBITION of 0.914%.
Molecule `COc1ccccc1-c1cc(C(=O)N2CCCC2)c2cnn(C)c2n1` has an INHIBITION of 44.1%.
Work on `Cn1ccc(C(=O)Nc2cc(F)ccc2OCC2CCCO2)cc1=O` (centres undefined) yielded an INHIBITION of 15.6%.
`CC(=O)Nc1ccc(CC(=O)N2CC(S(=O)(=O)C3CCCCC3)C2)cc1` gave an INHIBITION of 13.1%.
In the case of `Cc1cccc(NC(=O)C(C)Nc2cccc(CN3CCOC3=O)c2)c1` (centres undefined), the INHIBITION is reported as -18.15%.
In the case of `Cc1ncncc1C(=O)N1C[C@@H]2CC[C@H]1CN(C(=O)c1ccncc1)C2`, the INHIBITION is reported as -19.2%.
For `CCOc1ccc2ccccc2c1CNCC1CCNCC1`, the INHIBITION was 49.2%.
In the case of `C[C@H]1CN(C(=O)c2cccc(F)c2Cl)CCN1S(C)(=O)=O`, the INHIBITION is reported as 61.1%.
For `Cc1cnn(CC2CN(CCCc3nc4ccccc4o3)CCO2)c1` (centres undefined), the INHIBITION was -12.1%.
`O=C(c1c[nH]cn1)N1CCC(F)(F)C2(CCN(c3cnccn3)C2)C1` (centres undefined) gave an INHIBITION of 52.3%.
`Cc1cc(C(=O)N2CCCC(c3cc(C(F)(F)F)[nH]n3)C2)on1` (centres undefined) was tested, and the INHIBITION was 33.8%.
